Screening data: PubChem, National Center for Advancing Translational Sciences (NCATS)
The list is not random: actives were taken first. Their share in the collection is about 0.75%.
uPA generation – inhibitors of cell surface uPA generation; cell surface uPA generation assay, qHTS; Potency, µM (top dose mostly 38.3 µM), usual class: inhibitors; hit rate 0.31% among 330,000; active = well fitted inhibition curve with a large enough effect; inconclusive = small, poorly fitted or top-dose-only effect; inactive = no such curve, though single readings can be large or run the other way; tested in mouse RAW 264.7 cells; note: nearly all actives have a fitted effect of over 55% in size
TSHR antag – antagonists of human thyroid stimulating hormone receptor; P16473; TSHR-expressing cells, TSH-stimulated cAMP HTRF, 2 h; hits give low values; activity change, negative = inhibition, % at 11.5 µM; hit rate 0.2% among 330,000; AID 504810;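 active = activity change below a set negative limit, meaning inhibition stronger than a set level, cut at about -70% in these data; inconclusive = activity change between two set negative limits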
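TSHR-expressing cells, 200/well, pre-treated with compound, then stimulated with EC80 TSH (4nM final) for 2 hours at 37 deg C. cAMP measured by competitive HTRF: anti-cAMP cryptate antibody in lysis buffer plus cAMP-d2, read after 30 minutes at room temperature.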
PKM2 activator – activators of human pyruvate kinase M2; hit rate 0.34% among 260,000; P14618; AID 1631; Potency, µM (doses to about 57.5 µM), most hits filed as activators; purified PKM2, Kinase-Glo ATP luminescence, activation; response scale: 0% is enzyme alone, no compound; note: nearly all actives have a fitted effect of over 55% in size
Target sequence (P14618 whole entry, looked up): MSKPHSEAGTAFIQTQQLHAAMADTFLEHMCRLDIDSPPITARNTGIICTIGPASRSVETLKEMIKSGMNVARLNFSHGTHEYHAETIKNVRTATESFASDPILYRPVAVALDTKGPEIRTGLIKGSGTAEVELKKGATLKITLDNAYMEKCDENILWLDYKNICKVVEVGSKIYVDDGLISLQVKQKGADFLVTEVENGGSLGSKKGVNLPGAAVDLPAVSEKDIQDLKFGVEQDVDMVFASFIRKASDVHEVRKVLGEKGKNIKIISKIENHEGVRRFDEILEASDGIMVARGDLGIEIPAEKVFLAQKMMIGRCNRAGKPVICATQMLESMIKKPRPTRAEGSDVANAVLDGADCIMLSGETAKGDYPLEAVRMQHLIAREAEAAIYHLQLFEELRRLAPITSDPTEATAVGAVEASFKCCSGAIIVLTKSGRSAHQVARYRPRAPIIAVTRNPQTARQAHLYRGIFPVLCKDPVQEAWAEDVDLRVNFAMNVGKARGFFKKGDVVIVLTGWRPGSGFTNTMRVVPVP
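Kinase-Glo luminescence reports ATP generated from ADP (0.1 mM) and PEP (0.5 mM) by purified hPK-M2 after 1 h at room temperature, pH 7.2 imidazole buffer; intermediate enzyme activity allows detecting inhibitors and activators.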
TCR act – activates T cell receptor signaling; primary human leukocytes, anti-CD3, IL-2 HTRF, 48 h; Potency, µM (series often up to 9.22 µM), usual class: activators; 330,000 tested, under 10 active
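Primary human leukocytes incubated 48 hr with anti-CD3 beads plus compound, without co-stimulation. Secreted IL-2 measured by HTRF (europium cryptate/d2 anti-IL-2 pair, 320 nm excitation, 665 nm emission).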
Hits are given with their value; n = inactive; u = inconclusive; x = not tested or not shown; [ ] = remark or other dose. Unless noted, calls come from the whole dose curve; as a rule, active = well fitted curve in the direction sought with a large enough effect; inconclusive = small, poorly fitted or top-dose-only effect, or another doubt; inactive = no such curve, though single readings can be large; an effect the other way counts as inactive or inconclusive.

SMILES	uPA generation	TSHR antag	PKM2 activator	TCR act
COc1ccc(-c2nn(-c3ccccc3)cc2/C=N/NC(=O)c2ccc(Br)o2)cc1	n	-95	n	n
Cc1ccc(SCC(=O)NCc2ccccc2C)cc1	n	-122.1	n	n
O=C(COc1ccc(-c2nnco2)cc1)N1CCN(S(=O)(=O)c2ccc3ccccc3c2)CC1	n	n	7.08µM	n
COc1cc2c(cc1OC)CN(C(=O)c1ccc([N+](=O)[O-])o1)CC2	n	n	n	n
CCCN1C(=O)S/C(=C\c2ccc(N3CCOCC3)cc2C)C1=O	x	n	n	x
Cc1ccc(S(=O)(=O)/N=c2\sccn2C)cc1	n	n	18µM	n
COc1cccc(CNc2ncc(C(=O)Nc3cc(OC)c(OC)c(OC)c3)c(C)n2)c1	5.62µM	n	x	n
N/N=C(\c1ccccc1)C12CN3CN(CN(C3)C1)C2	n	n	n	n
O=C(/C=C/c1ccc(F)cc1)NC(Cc1c[nH]c2ccccc12)C(=O)O (stereo not drawn)	n	n	n	n
N#C/C(=N/Nc1ccc(OC(F)(F)F)cc1)C(N)=S	7.94µM	u	n	n
Cc1cc(C(=O)CN2c3cccc4cccc(c34)S2(=O)=O)c(C)n1C	2µM	n	x	n
COc1ccc(C(=O)/C=C/C(=O)N(CC(=O)NCCC(C)C)Cc2cccs2)c(O)c1	n	n	22.4µM	n
CC(=O)c1ccc(OC(=O)Cc2cccc3ccccc23)cc1	u	n	n	n
CC(=O)Nc1ccc(-c2cn3cc(C)ccc3n2)cc1	4.47µM	n	n	n
Cc1ncc(CO)c2cc(S(=O)(=O)c3ccc(F)cc3)c(=O)oc12	n	n	n	n
N=NC(=O)c1ccccc1Nc1c(O)[nH]c2ccccc12	n	x	x	n
Cc1ccc(Cl)cc1NC1=C/C(=N\S(=O)(=O)c2cccs2)c2ccccc2C1=O	n	-76.2	n	n
COc1cc(NC(=O)C(C)C)ccc1NC(=O)c1ccco1	n	-93.4	n	n
O=c1oc2ccc(Br)cc2cc1S(=O)(=O)c1ccc(F)cc1	n	n	2.82µM	n
CCOc1ccc(Br)cc1CC(=O)O	n	x	x	n
CN(C)/C=C/c1oc2ccc(O)cc2c1[N+](=O)[O-]	n	n	n	n
O=C(c1c[nH]c2ccccc12)C(Cl)c1ccccc1 (stereo not drawn)	6.3µM	n	x	n
COc1cc(OC)cc(C(=O)N[C@H](C(=O)OCC(=O)c2ccc(C)c([N+](=O)[O-])c2)C(C)C)c1	n	n	x	n
Cc1ccccc1N1CCN(C2CCCN(C(=O)c3cnsn3)C2)CC1 (stereo not drawn)	n	-105.4	n	n
O=C(O)c1ccc(N2C(=O)CC(SC(=NCc3ccc4c(c3)OCO4)Nc3ccccc3)C2=O)cc1 (stereo not drawn)	n	n	n	n
SMILES	uPA generation	TSHR antag	PKM2 activator	TCR act
O=C(c1c[nH]c2ccccc12)C(O)C(c1ccccc1)N1CCOCC1 (stereo not drawn)	n	n	u	n
O=C(Nc1ccc(S(=O)(=O)NC2=NCCCCC2)cc1)c1ccc([N+](=O)[O-])s1	10µM	n	x	n
O=C(NNC1=NS(=O)(=O)c2ccccc21)c1ccc([N+](=O)[O-])cc1	n	n	n	n
O=C(NCc1ccc(F)cc1)c1ccncc1	n	-121	n	n
CCCC(=O)Nc1ccc2c(c1)nc(CN1CCN(C(=O)OCC)CC1)n2CC	3.55µM	n	x	n
CN(C(=O)CSc1n[nH]c(N)n1)C1CCCCC1	n	x	x	n
CCCc1cc(=O)oc2c3c(cc(OCC(=O)N[C@@H](C)C(=O)O)c12)OC(C)(C)CC3	n	n	x	n
O=C(CSc1nnnn1-c1ccc(O)cc1)Nc1cccc(S(=O)(=O)N2CCCC2)c1	n	n	n	n
Cc1ccc(SCC(=O)OCC(=O)NC(C)c2ccc(Br)cc2)cc1 (stereo not drawn)	n	n	n	n
C(=N\N1CCN(Cc2cccc3ccccc23)CC1)/c1cccnc1	x	-81.8	n	n
NC(=O)CCCn1c(C(=O)c2cc(Cl)c(N)c(Cl)c2)c2ccc([N+](=O)[O-])cc2[n+]1[O-]	3.2µM	n	x	n
CN(C)S(=O)(=O)N1CCN(c2ccnc3cc(Cl)ccc23)CC1	n	-120.2	n	n
O=c1c2ccccc2nnn1CSc1nnnn1-c1ccc(O)cc1	n	n	14.1µM	n
O=C(NCC(c1ccco1)N1CCc2ccccc21)c1ccccc1F (stereo not drawn)	n	x	x	n
N/C(=N\N=C\c1ccc2c(c1)OCO2)SC1CC(=O)N(c2ccc(C(=O)O)cc2)C1=O (stereo not drawn)	n	n	35µM	n
